According to PubChem BioAssay (NCI):
Compounds without any hit were thinned out: in the full panel of roughly 79,000, 15% have a hit. Values without a mark were called inactive. Activity calls are given as the source filed them. Cut-off read from the data, not from the text of the source: active = growth inhibition above about 70%; inactive = the rest.

Columns and labels:
[1] = NCI Yeast Anticancer Drug Screen. Data for the rad50 strain (AID 155);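 note: 0% = growth of vehicle-only cultures of the same strain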; settings: S. cerevisiae rad50 strain growth inhibition, stronger effect = higher value
Procedure, shortened: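 Yeast carrying a defined DNA repair defect were exposed to test compounds, and growth was compared with vehicle-treated controls to give percent inhibition.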

[2] = NCI Yeast Anticancer Drug Screen. Data for the mec2-1 strain (AID 157); settings: S. cerevisiae mec2-1 strain, stronger effect = higher value
Procedure, shortened: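 mec2-1 yeast strain, carrying an alteration in DNA damage repair or cell cycle control, was exposed to compounds; growth inhibition was measured relative to vehicle-treated controls.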

[3] = NCI Yeast Anticancer Drug Screen. Data for the sgs1 mgt1 strain (AID 161);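 note: 0% = growth of cultures given vehicle only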; settings: S. cerevisiae sgs1 mgt1 strain, stronger effect = higher value
Procedure, shortened: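 This yeast growth screen uses a strain with defined DNA-repair lesions; compound-treated growth is compared with vehicle-treated growth.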

[4] = NCI Yeast Anticancer Drug Screen. Data for the cln2 rad14 strain (AID 165);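 note: 0% = growth equal to vehicle treated cultures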; settings: S. cerevisiae cln2 rad14 strain, stronger effect = higher value
Procedure, shortened: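 Yeast carrying cln2 and rad14 alterations (cell cycle control and DNA damage repair) were exposed to compounds. Growth inhibition was measured against vehicle-treated controls.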

[5] = NCI Yeast Anticancer Drug Screen. Data for the bub3 strain (AID 167); settings: S. cerevisiae bub3 mutant strain, stronger effect = higher value
Procedure, shortened: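 Compounds were applied to a genetically altered yeast strain carrying a cell-cycle control defect. Growth inhibition was scored against vehicle-treated controls.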

[6] = NCI Yeast Anticancer Drug Screen. Data for the mlh1 rad18 strain (AID 175); settings: S. cerevisiae mlh1 rad18 strain growth inhibition, stronger effect = higher value
Procedure, shortened: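 Growth inhibition of the yeast strain was measured after compound exposure and expressed relative to vehicle-treated controls. The strain carries defined defects in DNA damage repair.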

[7] = at 5.0 µM (retest, dose inferred, filed as 0.5)
[8] = at 50.0 µM (retest, dose inferred, filed as 5.0)

SMILES: Cc1nnc2nc3c(nn12)c1ccccc1n3C
- growth inhibition [1, 7]: -155%
- growth inhibition [1, 8]: -54%
- growth inhibition ([1]; at 50.0 µM): 46.3%
- growth inhibition [2, 7]: -49%
- growth inhibition [2, 8]: -33%
- growth inhibition ([2]; at 50.0 µM): 31.8%
- growth inhibition [3, 7]: -65%
- growth inhibition [3, 8]: -46%
- growth inhibition ([3]; at 50.0 µM): 15.8%
- growth inhibition [4, 7]: -60%
- growth inhibition [4, 8]: -44%
- growth inhibition ([4]; at 50.0 µM): 75.8% (active)
- growth inhibition [5, 7]: -64%
- growth inhibition [5, 8]: -57%
- growth inhibition ([5]; at 50.0 µM): -0.35%
- growth inhibition [6, 7]: -146%
- growth inhibition [6, 8]: -77%
- growth inhibition ([6]; at 50.0 µM): 5.45%

SMILES: Cc1cc(O)ccc1N=Nc1ccccc1
- growth inhibition [1, 7]: 10%
- growth inhibition [1, 8]: 99% (active)
- growth inhibition ([1]; at 50.0 µM): 99.7% (active)
- growth inhibition [2, 7]: -1%
- growth inhibition [2, 8]: 99% (active)
- growth inhibition ([2]; at 50.0 µM): 99.8% (active)
- growth inhibition [3, 7]: -1%
- growth inhibition [3, 8]: 99% (active)
- growth inhibition ([3]; at 50.0 µM): 99.7% (active)
- growth inhibition [4, 7]: -8%
- growth inhibition [4, 8]: 99% (active)
- growth inhibition ([4]; at 50.0 µM): 99.4% (active)
- growth inhibition [5, 7]: 14%
- growth inhibition [5, 8]: 99% (active)
- growth inhibition ([5]; at 50.0 µM): 99.5% (active)
- growth inhibition [6, 7]: 1%
- growth inhibition [6, 8]: 99% (active)
- growth inhibition ([6]; at 50.0 µM): 99.7% (active)

SMILES: O=C1C=C(Cl)C(=O)C2=C1CCCC2
- growth inhibition [1, 7]: 10%
- growth inhibition [1, 8]: 89% (active)
- growth inhibition ([1]; at 50.0 µM): 95.2% (active)
- growth inhibition [2, 7]: 11%
- growth inhibition [2, 8]: 98% (active)
- growth inhibition ([2]; at 50.0 µM): 70.8% (active)
- growth inhibition [3, 7]: 8%
- growth inhibition [3, 8]: 98% (active)
- growth inhibition ([3]; at 50.0 µM): 61.1%
- growth inhibition [4, 7]: -1%
- growth inhibition [4, 8]: 48%
- growth inhibition ([4]; at 50.0 µM): 59.2%
- growth inhibition [5, 7]: 1%
- growth inhibition [5, 8]: 98% (active)
- growth inhibition ([5]; at 50.0 µM): 99.2% (active)
- growth inhibition [6, 7]: 20%
- growth inhibition [6, 8]: 98% (active)
- growth inhibition ([6]; at 50.0 µM): 93.9% (active)

SMILES: CSc1nc(=Nc2ccccc2)sn1-c1ccccc1
- growth inhibition [1, 7]: 10%
- growth inhibition [1, 8]: 98% (active)
- growth inhibition ([1]; at 50.0 µM): 98.8% (active)
- growth inhibition [2, 7]: 26%
- growth inhibition [2, 8]: 98% (active)
- growth inhibition ([2]; at 50.0 µM): 99.5% (active)
- growth inhibition [3, 7]: 27%
- growth inhibition [3, 8]: 98% (active)
- growth inhibition ([3]; at 50.0 µM): 99.2% (active)
- growth inhibition [4, 7]: 27%
- growth inhibition [4, 8]: 97% (active)
- growth inhibition ([4]; at 50.0 µM): 99.4% (active)
- growth inhibition [5, 7]: 41%
- growth inhibition [5, 8]: 98% (active)
- growth inhibition ([5]; at 50.0 µM): 99.3% (active)
- growth inhibition [6, 7]: 15%
- growth inhibition [6, 8]: 98% (active)
- growth inhibition ([6]; at 50.0 µM): 99% (active)

SMILES: CN(C)C(N)=NC#N
- growth inhibition [1, 7]: 25%
- growth inhibition [1, 8]: 47%
- growth inhibition ([1]; at 50.0 µM): 73.2% (active)
- growth inhibition [2, 7]: 22%
- growth inhibition [2, 8]: 86% (active)
- growth inhibition ([2]; at 50.0 µM): 75.7% (active)
- growth inhibition [3, 7]: 27%
- growth inhibition [3, 8]: 96% (active)
- growth inhibition ([3]; at 50.0 µM): 51.2%
- growth inhibition [4, 7]: 20%
- growth inhibition [4, 8]: 54%
- growth inhibition ([4]; at 50.0 µM): 9.65%
- growth inhibition [5, 7]: 29%
- growth inhibition [5, 8]: 95% (active)
- growth inhibition ([5]; at 50.0 µM): 65.2%
- growth inhibition [6, 7]: 33%
- growth inhibition [6, 8]: 71% (active)
- growth inhibition ([6]; at 50.0 µM): 67%

SMILES: CN(C)C(=S)/N=c1\ss/c(=N\S(=O)(=O)c2ccccc2)n1-c1ccccc1
- growth inhibition [1, 7]: 0%
- growth inhibition [1, 8]: 0%
- growth inhibition ([1]; at 50.0 µM): 37.6%
- growth inhibition [2, 7]: -5%
- growth inhibition [2, 8]: -13%
- growth inhibition ([2]; at 50.0 µM): 51.9%
- growth inhibition [3, 7]: -2%
- growth inhibition [3, 8]: 26%
- growth inhibition ([3]; at 50.0 µM): 64.9%
- growth inhibition [4, 7]: -10%
- growth inhibition [4, 8]: -21%
- growth inhibition ([4]; at 50.0 µM): 9.6%
- growth inhibition [5, 7]: -52%
- growth inhibition [5, 8]: -2%
- growth inhibition ([5]; at 50.0 µM): 29.1%
- growth inhibition [6, 7]: -1%
- growth inhibition [6, 8]: 15%
- growth inhibition ([6]; at 50.0 µM): 59.7%

SMILES: Cc1ccc(S(=O)(=O)NCCSSCCNS(=O)(=O)c2ccc(C)cc2)cc1
- growth inhibition [1, 7]: -4%
- growth inhibition [1, 8]: 95% (active)
- growth inhibition ([1]; at 50.0 µM): 93.5% (active)
- growth inhibition [2, 7]: -3%
- growth inhibition [2, 8]: 97% (active)
- growth inhibition ([2]; at 50.0 µM): 96% (active)
- growth inhibition [3, 7]: -2%
- growth inhibition [3, 8]: 98% (active)
- growth inhibition ([3]; at 50.0 µM): 96.6% (active)
- growth inhibition [4, 7]: -6%
- growth inhibition [4, 8]: 96% (active)
- growth inhibition ([4]; at 50.0 µM): 94% (active)
- growth inhibition [5, 7]: 1%
- growth inhibition [5, 8]: 95% (active)
- growth inhibition ([5]; at 50.0 µM): 94.3% (active)
- growth inhibition [6, 7]: 1%
- growth inhibition [6, 8]: 96% (active)
- growth inhibition ([6]; at 50.0 µM): 95.4% (active)

SMILES: Cc1occc1C(=S)Nc1ccc(Cl)c(COC(C)(C)C)c1
- growth inhibition [1, 7]: 26%
- growth inhibition [1, 8]: 74% (active)
- growth inhibition ([1]; at 50.0 µM): 78.9% (active)
- growth inhibition [2, 7]: 6%
- growth inhibition [2, 8]: 74% (active)
- growth inhibition ([2]; at 50.0 µM): 84.3% (active)
- growth inhibition [3, 7]: 17%
- growth inhibition [3, 8]: 84% (active)
- growth inhibition ([3]; at 50.0 µM): 85.7% (active)
- growth inhibition [4, 7]: 22%
- growth inhibition [4, 8]: 86% (active)
- growth inhibition ([4]; at 50.0 µM): 84.8% (active)
- growth inhibition [5, 7]: 26%
- growth inhibition [5, 8]: 90% (active)
- growth inhibition ([5]; at 50.0 µM): 86.2% (active)
- growth inhibition [6, 7]: 19%
- growth inhibition [6, 8]: 85% (active)
- growth inhibition ([6]; at 50.0 µM): 78.5% (active)

SMILES: COc1ccc(N=NC(C(=O)c2ccccc2)C(=O)c2ccccc2)cc1
- growth inhibition [1, 7]: 29%
- growth inhibition [1, 8]: 96% (active)
- growth inhibition ([1]; at 50.0 µM): 92.3% (active)
- growth inhibition [2, 7]: -1%
- growth inhibition [2, 8]: 94% (active)
- growth inhibition ([2]; at 50.0 µM): 93.2% (active)
- growth inhibition [3, 7]: 20%
- growth inhibition [3, 8]: 94% (active)
- growth inhibition ([3]; at 50.0 µM): 92.4% (active)
- growth inhibition [4, 7]: 6%
- growth inhibition [4, 8]: 95% (active)
- growth inhibition ([4]; at 50.0 µM): 88.7% (active)
- growth inhibition [5, 7]: -3%
- growth inhibition [5, 8]: 97% (active)
- growth inhibition ([5]; at 50.0 µM): 91.2% (active)
- growth inhibition [6, 7]: -18%
- growth inhibition [6, 8]: 97% (active)
- growth inhibition ([6]; at 50.0 µM): 91.2% (active)
